FAK blocker – blocks human focal adhesion kinase activity. inhibition, %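 (tested at 7 µM)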. actives 0.84% (n = 97,000). biochemical FAK kinase activity assay; in the data active means inhibition above about 19%
S1P2 agonist – agonists of human S1P2 receptor | O95136 | S1P2-expressing cell line, agonist reporter read-out | activation, % at 4.5 µM | actives 0.46% (n = 97,000); in the data active means activation above about 16%
Target sequence (O95136 whole entry, looked up): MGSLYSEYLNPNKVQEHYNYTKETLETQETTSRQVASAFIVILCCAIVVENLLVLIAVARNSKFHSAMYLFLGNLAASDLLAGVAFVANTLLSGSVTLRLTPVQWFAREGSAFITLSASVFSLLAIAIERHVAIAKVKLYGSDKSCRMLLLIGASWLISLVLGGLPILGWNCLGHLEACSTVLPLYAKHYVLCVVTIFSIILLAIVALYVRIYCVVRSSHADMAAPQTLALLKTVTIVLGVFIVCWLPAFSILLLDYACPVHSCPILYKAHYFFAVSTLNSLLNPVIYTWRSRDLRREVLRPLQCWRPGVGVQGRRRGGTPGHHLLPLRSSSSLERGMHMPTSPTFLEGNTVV
GALR2 agonist – activates the human galanin receptor 2; AID 803; O43603; activation, % (concentration not given with the values); actives 0.48% (n = 140,000); GALR2-expressing cells, agonist activation read-out; in the data active means activation above about 5%, passing the limit was not always enough
S1P2 blocker – antagonists of human S1P2 receptor; O95136; cell-based S1P2 antagonist assay, inhibition at 5 uM; inhibition, % at 5 µM; actives 0.21% (n = 97,000); AID 736; in the data active means inhibition above about 45%;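 further: CRE beta-lactamase reporter cells expressing human S1P2 stimulated with S1P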
GALR2 blocker – GALR2 (human) receptor antagonism | inhibition, % at 4 µM | actives 0.39% (n = 140,000) | GALR2-expressing cells, antagonist mode | O43603; in the data active means inhibition above about 27%;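 further: cells stimulated with galanin 1-16 at roughly its EC80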
sdo1 growth – restores growth of sdo1-depleted yeast; S. cerevisiae sdo1-depleted JHY4D growth rescue, OD600 30 h; hits give high values; pdr5 snq2 efflux-pump mutant strain; z-score at 10 µM; actives 0.21% (n = 140,000);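 active means z-score above 3 at both the 24 hr and the 30 hr optical density reads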
Of the large screens only hits and unclear results are named; the others gave an inactive call. In the library only some 1.9% were active in any assay of this set; here they are far more common.

C=CCn1c2ccccc2c2nnc(SCN3C(=O)c4ccccc4C3=O)nc21	S1P2 agonist 20.5
Cc1ccc(NC(=O)CN2c3cccc4cccc(c34)S2(=O)=O)cc1S(=O)(=O)N1CCOCC1	none (no result: FAK blocker, S1P2 agonist, S1P2 blocker)
COc1cc2c(cc1OC)-c1cc(NC3CCCCC3)nc(=O)n1CC2	S1P2 agonist 33.1
Cc1cc(/C=C2/SC(=S)N(c3cccc(Cl)c3)C2=O)c(C)n1-c1cccnc1	S1P2 blocker 74 (no result: sdo1 growth)
O=S(=O)(Nc1nc2ccccc2nc1Nc1cccc(S(=O)(=O)N2CCCCC2)c1)c1ccccc1	none (no result: FAK blocker, S1P2 agonist, S1P2 blocker)
O=C(O)C1C2CC3C(OC(=O)C31)C2Cl (stereo not given)	none (no result: FAK blocker, S1P2 agonist, S1P2 blocker)
COc1cc(-c2nnc(COC(=O)c3c4c(nc5ccccc35)CCCC4)o2)cc(OC)c1OC	S1P2 agonist 42.8
O=C(N/N=C/c1ccccn1)c1ccc(Br)cc1	none (no result: FAK blocker, S1P2 agonist, S1P2 blocker)
Cc1sc(NC(=O)C2C3C=CC(C3)C2C(=O)O)c(C(N)=O)c1-c1ccc(C(C)C)cc1 (stereo not given)	none (no result: FAK blocker, S1P2 agonist, S1P2 blocker)
CC1(C)Cc2c(sc3ncn4nc(-c5ccco5)nc4c23)CO1	FAK blocker 32.6 (no result: sdo1 growth)
COc1cc2c(cc1OC)-c1cc(NC3CC3)nc(=O)n1CC2	none
CCOC(=O)c1c(NC(=O)CSc2n[nH]c(-c3ccco3)n2)sc(C)c1C	S1P2 agonist 23
O=C(N/N=C/C=C/c1ccccc1)C(O)c1ccccc1 (stereo not given)	GALR2 blocker 30 (no result: sdo1 growth)
CSc1nc(-c2ccc(C)cc2)nc(C(Cl)Cl)n1	none
Cc1ccc2c(c1)[nH]c1c(N3CCN(Cc4ccccc4)CC3)ncnc12	S1P2 blocker 70
CN(C)c1ccc(-c2nn3c(-c4ccccc4Cl)nnc3s2)cc1	none
Cc1ccc(S(=O)(=O)Nc2c(C)[nH]c(=O)[nH]c2=O)cc1C	GALR2 agonist 5.9 (no result: FAK blocker, S1P2 agonist, S1P2 blocker)
O=C1c2ccccc2C(=O)N1CSc1nnc2c3ccccc3n(CCc3ccccc3)c2n1	none
COCCn1c(=NC(=O)/C=C/c2ccccc2Cl)sc2cc(NC(C)=O)ccc21	GALR2 agonist 6.0 (no result: FAK blocker, S1P2 agonist, S1P2 blocker)
OCc1cn(-c2ccccc2)nc1-c1ccco1	none
Cc1nnc2sc(-c3ccc(NC(=O)c4ccc(-c5ccc(Cl)cc5Cl)o4)cc3)nn12	FAK blocker 28 (no result: sdo1 growth)
CCc1nc2c(c(=O)c3ccccc3n2C)c(=O)n1CCc1ccc(OC)cc1	none (no result: FAK blocker, S1P2 agonist, S1P2 blocker)
Cc1ccc(-c2cc3cccc[n+]3cc2-c2ccc(C)cc2)cc1	none (no result: FAK blocker, S1P2 agonist, S1P2 blocker)
C/C(=N\NC(=O)c1ccncc1)c1cc2ccccc2oc1=O	none (no result: FAK blocker, S1P2 agonist, S1P2 blocker)
CCCOc1nc2c(c(=O)n(C)c(=O)n2C)n1CCC	GALR2 agonist 7.8 (no result: FAK blocker, S1P2 agonist, S1P2 blocker)
CCOC(=O)C1=C(C)N(CCCCCC(=O)O)C(=O)NC1c1ccccc1OC(=O)c1cccs1 (stereo not given)	none (no result: FAK blocker, S1P2 agonist, S1P2 blocker)
CCOC(=O)CN(C(=O)CSc1nnc(CNc2ccc(F)cc2)n1C)c1ccccc1	none
O=c1c2sccc2nc(SCc2ccc([N+](=O)[O-])cc2)n1Cc1ccccn1	none (no result: FAK blocker, S1P2 agonist, S1P2 blocker)
CCc1ccc(NC(=O)N(Cc2ccco2)C(C)c2cccs2)cc1 (stereo not given)	S1P2 agonist 40.9
COc1cc2c(cc1OC)-c1cc(NC3CCCCCCC3)nc(=O)n1CC2	S1P2 agonist 50.0
Cc1cccc(N=c2oc3cc(O)ccc3cc2C(N)=O)c1	S1P2 agonist 30, GALR2 agonist 66
COc1cccc(/C=N/NC(=O)c2nc(-c3ccccc3)cc(-c3ccccc3)n2)c1	S1P2 blocker 47
O=C(COC(=O)CCc1ccc(S(=O)(=O)N2CCOCC2)cc1)NC1CCCCCC1	none (no result: FAK blocker, S1P2 agonist, S1P2 blocker)
COc1cccc(Nc2nc3ccccc3nc2-n2nc(C)cc2C)c1	S1P2 agonist 38, GALR2 agonist 23
COc1ccccc1CNC(=O)c1c(N)n(CCCN2CCOCC2)c2nc3ccccc3nc12	S1P2 agonist 58.4, GALR2 agonist 28.1
COc1ccccc1N=c1oc2cc(O)ccc2cc1C(N)=O	S1P2 agonist 45, GALR2 agonist 20
COCCCn1c(N)c(-c2nc3ccccc3n2C)c2nc3ccccc3nc21	none
CCCC(=O)Nc1nc(C)c(-c2csc(Nc3cc(OC)ccc3OC)n2)s1	none
Nc1ccc(O)cc1C(=O)OCC(=O)c1ccc(C2CCCCC2)cc1	GALR2 agonist 6.3 (no result: FAK blocker, S1P2 agonist, S1P2 blocker)
Cc1cccc(NC(=O)Nc2ccc(C#N)cc2)n1	GALR2 blocker 38 (no result: FAK blocker, S1P2 agonist, S1P2 blocker)
Cc1cccc(OCC(O)CN2CC3(C)CC2CC(C)(C)C3)c1 (stereo not given)	GALR2 agonist 6.8 (no result: FAK blocker, S1P2 agonist, S1P2 blocker)
O=c1oc2c(CN3CCOCC3)c(O)ccc2c2ccccc12	none
Cc1ccc(Cn2c(CN(C)Cc3ccccc3)nc3c2c(=O)n(C)c(=O)n3C)cc1	none

Screens as filed in PubChem.
